# Laboratory results from the supplement of paper PMC6555819.
# Test system: VDR:RXRa (NR concentration 270 nM, RXRa partner concentration 90 nM)
# Test: PBM binding z-score (relative to random genomic background probes); higher = stronger binding; sequences stand for … in GC…GCGATTGACAGCGTAGAATGAAGG
# Procedure: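 Protein-binding microarray (Agilent 4x180K custom design, double-stranded 60-nt probes: 5' GC cap, 34-nt variable region, 24-nt constant primer region; full probe sequence given). Purified or IVT nuclear receptor:RXRα heterodimers (3:1 NR:RXRα, mostly 270:90 nM) or homodimers were incubated for 1 h in PBS with 2% milk and no ligand, then detected with Alexa488 antibodies. Fluorescence from o1-orientation probes (~5 replicates averaged) was converted to z-scores against 500 random hg19 background probes. Variable regions are seed direct-repeat (DR0–DR5) sites, all their single-nucleotide variants and half-site ablations.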
row,Sequence,PBM binding z-score
1,CGTCCAAGGTCAGAGATGTCAGTGAATGCCGAGT,3.64
2,TCTCGGAGGACATGAAAGGTCAGAGCTCGACATC,2.81
3,CCGAGTGGGGCATAAGGTTACCATAAGCCAGCCC,0.143
4,TCATATATGTAATACAGGTGAAAGTCGGCATCTA,0.899
5,AGTCAAAGTTCAGAACGAGGTAACGTAAAGCACG,2.86
6,TCTTGTAGATCAATAGAGTTTAAGAAAGTGCGCT,1.23
7,TTACTAAGGTGAAGGTCGTTGATCCCTCTGTAGA,1.73
8,TAGCCTAGGTGATGGGCCAGTATACCACGCGAAC,-0.726
9,TCCTATAGGTAAACAGGTGAAAGTCCGTAAGTTA,0.775
10,AAAATGAGGTTATACGTAGATCAGGGAAGAAAGT,1.65
11,TCTAGTTGGTCAAAGCTCACACACTCGAAATGCG,0.632
12,TCGAGTAGGTTACCAATGGGGCATTGAGCTTTCT,-0.0858
13,CCTCGGGGGACAACAGGAGGTCAGAGCTGCCAGA,2.71
14,GCAGACACGTGAAACGCAGGTAACTCAGGGTGGC,-0.854
15,TGTGCTAGGTCAACGATGGTCAGCTAATCTGCTA,1.65
16,ATACCAAGGTGATCGTGAGGTCGTTGTTACTAAC,3.18
17,TCTGCTAGGTCAACGCTGGTCAGCTAATCTGCTA,1.36
18,CCGACTGGGGCAGAAAGGTTACCATGCCATCCGG,0.756
19,CCTTACGGGTCAAGGTTATAGTACGGGTGGTACG,3.62
20,ATCGAAAGGTCGAAGGTGAATATACCCACCCGAA,3.08

row,Sequence,PBM binding z-score
1,TCTTGTATATCAAAGGTTAAGAAAGCCGAAGCCT,1.91
2,ATATGTGGGTTAAGGGTCATTCAGGTTGGTTCGC,5.79
3,TCATATAGGTAATTGCTAGGTGAAAGTCCGATCT,0.884
4,GCTAGCAGGCCTTTTGGGTCACTCAATGACGGGC,-0.0926
5,CAAACAGGGTCAGCTAGGCCAGAGTAGGGACGGC,4.09
6,GGAACGAGGGCTAAGTTGATAGCATCTGTCGACG,-0.701
7,TCATATCGGTAAATGCTAGGTGAAAGTCCGATCT,0.566
8,CCTAGTAGGCCAATCTGGGTCACTCAAGGCTTGA,0.875
9,TATACAGGGTCAAAGGCCAGATTACGAATGTCGA,4.85
10,CATACAGGGTCAGCTAGGCCAGACTAGGGACGGC,3.86
11,AGAATGAGGTTAAGATCAGGTAAACAGAATACAT,1.49
12,TCGAGTAGGTTAGAGGCATTCAGAATGGCGTCGA,-0.327
13,TCTTGTAGATCAAAGGTTAAGAGAGCCGAAGCCT,1.29
14,CAGCCTAGGTCAAGGCCAGTATAGGAGGAACGTT,1.3
15,ATAAGTAGGTTATCGGGTCATTCAGTTTGCGCAT,5.16
16,CAAACTAGGTCAAGAGGTCAGAGTCCGCTTCCCG,4.89
17,GCTTGTAGATCAAGGTTTAGAAAGACTAAGCTAA,-0.245
18,TAGCCTAGGTCATTCAGGGGCCAGTATCGAAAGC,2.97
19,ACTAGCAGGCCCAGGGTCACTCAAGATTAGTCCG,2.19
20,AGAACAAGGGCAATGAGTTGATAGCACGGGTGGC,4.7
